Test [1] in a line: qHTS assay to test for compound auto fluorescence at 535 nm (green) in HEK293 cells (AID 720680; also: % is scaled to controls: 0 for no effect and ±100 for the full control effect). (In general: Quantitative high-throughput screening tests each substance at several concentrations.)
Test [2] can be described thus: qHTS assay to test for compound auto fluorescence at 460 nm (blue) in HEK293 cell free culture (AID 720681). Also: % is scaled to controls: 0 for no effect and ±100 for the full control effect. A digest of the protocol: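 Blue fluorescence (Ex 405/Em 460 nm, triamterene-equivalent) was read immediately after pin transfer of compound or DMSO into medium (DMEM, 10% FBS) without cells.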
A short description of test [3]: qHTS assay to test for compound auto fluorescence at 535 nm (green) in HEK293 cell free culture (AID 720682). Also: % is scaled to controls: 0 for no effect and ±100 for the full control effect. In short, it runs like this: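 Using fluorescein as calibrant, autofluorescence was quantified at 485/535 nm in cell-free DMEM containing 10% FBS after pintool addition of compound or vehicle.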
Test [4] can be described thus: qHTS assay to test for compound auto fluorescence at 590 nm (red) in HEK293 cell free culture (AID 720683). Also: % is scaled to controls: 0 for no effect and ±100 for the full control effect. A digest of the protocol:
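Red-channel autofluorescence of compounds in culture medium (DMEM, 10% FBS), no cells, measured at 540/590 nm. Rose Bengal sodium is the reference fluorophore for equivalence.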

Test [5] in a line: qHTS assay to test for compound auto fluorescence at 590 nm (red) in HepG2 cell free culture (AID 720684). Also: % is scaled to controls: 0 for no effect and ±100 for the full control effect. A digest of the protocol:
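No cells present: MEM + 10% FBS only. Compound pinned in, red label read (540/590 nm). Activity = fluorescence equivalent to Rose Bengal sodium.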

Test [6] in a line: qHTS assay to test for compound auto fluorescence at 460 nm (blue) in HepG2 cell free culture (AID 720685). Also: % is scaled to controls: 0 for no effect and ±100 for the full control effect. A digest of the protocol:
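Cell-free plates of MEM plus 10% FBS received 23 nL compound or DMSO vehicle; blue-channel (405/460 nm) intensity scored against triamterene as reference fluorophore.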

Test [7] is described as follows: qHTS assay to test for compound auto fluorescence at 535 nm (green) in HepG2 cell free culture (AID 720686). Also: % is scaled to controls: 0 for no effect and ±100 for the full control effect.
Test [8] in a line: qHTS assay to test for compound auto fluorescence at 460 nm (blue) in HepG2 cells (AID 720687). Also: % is scaled to controls: 0 for no effect and ±100 for the full control effect. In short, it runs like this: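 Blue-channel autofluorescence (Ex/Em 405/460 nm, triamterene-equivalent) was measured after 1 hr compound exposure at 37 C, 5% CO2. Cells were HepG2, plated overnight at 37 C in MEM plus 10% FBS.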
The target of test [9] is Glucocorticoid receptor (Homo sapiens) (UniProt P04150). Nature of the test: qHTS assay to identify small molecule antagonists of the glucocorticoid receptor (GR) signaling pathway (AID 720692; active = well fitted inhibition curve with a large enough effect in the signal ratio in the repeat runs, not every such curve was filed as active; the % refers to the signal ratio; also: potency is read from the fitted curve at half-maximal effect). A digest of the protocol:
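Tox21 10K library screened in concentration-response for blockade of dexamethasone (5 nM final)-induced GRE-bla reporter activity in HeLa cells; 18 h treatment, fluorescence read.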

Test [10] in a line: qHTS assay for identifying genotoxic compounds that show differential cytotoxicity against isogenic chicken DT40 cell lines with known DNA damage response pathways - wild type cell line (AID 743012). Also: nearly all actives have a fitted effect of over 60% in size. Also: potency is read from the fitted curve at half-maximal effect. In short, it runs like this:
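Endpoint: CellTiter-Glo luminescence, 30 min RT. Cells: wild type DT40, 300/well. Exposure: compounds in DMSO, 40 h, 37 C/5% CO2, after ~0.5 h pre-incubation.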

Test [11] can be described thus: qHTS assay for identifying genotoxic compounds that show differential cytotoxicity against isogenic chicken DT40 cell lines with known DNA damage response pathways - Rev3 mutant cell line (AID 743014). Also: nearly all actives have a fitted effect of over 55% in size. Also: potency is read from the fitted curve at half-maximal effect.
Test [12] can be described thus: qHTS assay to identify small molecule antagonists of the androgen receptor (AR) signaling pathway - cell viability counter screen (AID 743033; also: nearly all actives have a fitted effect of over 45% in size; also: potency is read from the fitted curve at half-maximal effect).
Test [13] is described as follows: qHTS assay to identify small molecule antagonists of the glucocorticoid receptor (GR) signaling pathway - cell viability counter screen (AID 720693). Also: nearly all actives have a fitted effect of over 55% in size. Also: potency is read from the fitted curve at half-maximal effect.
Test [14] is described as follows: qHTS assay for identifying genotoxic compounds that show differential cytotoxicity against isogenic chicken DT40 cell lines with known DNA damage response pathways - Rad54/Ku70 mutant cell line (AID 743015). Also: nearly all actives have a fitted effect of over 60% in size. Also: potency is read from the fitted curve at half-maximal effect.
Test [15] is described as follows: qHTS assay to identify small molecule antagonists of the androgen receptor (AR) signaling pathway using the MDA cell line - cell viability counter screen (AID 743041; also: % is scaled to controls: 0 for no effect and ±100 for the full control effect; nearly all actives have a fitted effect of over 45% in size). In short, it runs like this: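 Using the breast carcinoma line MDA-kb2 AR-luc, test chemicals were co-incubated with R1881 for 16 h; CellTiter-Fluor reagent, added at 15.5 h, provided a fluorescence measure of live cells.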

This is an account of results in PubChem BioAssay (Tox21).

Several values for one entry are separate records, joined by “and”; a condition that tells them apart may be missing. Equal entries are not always repeated. Values without a mark were called inactive. Results filed as inconclusive are left out. Activity calls are given as the source filed them. Unless noted, calls follow the shape of the dose curve; as a rule, active = well fitted curve in the direction sought with a large enough effect in the repeat runs; inconclusive = weak or mixed curves; inactive = no such curve, though single readings can be large; an effect the other way counts as inactive or inconclusive.

Sequence of Glucocorticoid receptor (Homo sapiens) (P04150 whole entry, looked up): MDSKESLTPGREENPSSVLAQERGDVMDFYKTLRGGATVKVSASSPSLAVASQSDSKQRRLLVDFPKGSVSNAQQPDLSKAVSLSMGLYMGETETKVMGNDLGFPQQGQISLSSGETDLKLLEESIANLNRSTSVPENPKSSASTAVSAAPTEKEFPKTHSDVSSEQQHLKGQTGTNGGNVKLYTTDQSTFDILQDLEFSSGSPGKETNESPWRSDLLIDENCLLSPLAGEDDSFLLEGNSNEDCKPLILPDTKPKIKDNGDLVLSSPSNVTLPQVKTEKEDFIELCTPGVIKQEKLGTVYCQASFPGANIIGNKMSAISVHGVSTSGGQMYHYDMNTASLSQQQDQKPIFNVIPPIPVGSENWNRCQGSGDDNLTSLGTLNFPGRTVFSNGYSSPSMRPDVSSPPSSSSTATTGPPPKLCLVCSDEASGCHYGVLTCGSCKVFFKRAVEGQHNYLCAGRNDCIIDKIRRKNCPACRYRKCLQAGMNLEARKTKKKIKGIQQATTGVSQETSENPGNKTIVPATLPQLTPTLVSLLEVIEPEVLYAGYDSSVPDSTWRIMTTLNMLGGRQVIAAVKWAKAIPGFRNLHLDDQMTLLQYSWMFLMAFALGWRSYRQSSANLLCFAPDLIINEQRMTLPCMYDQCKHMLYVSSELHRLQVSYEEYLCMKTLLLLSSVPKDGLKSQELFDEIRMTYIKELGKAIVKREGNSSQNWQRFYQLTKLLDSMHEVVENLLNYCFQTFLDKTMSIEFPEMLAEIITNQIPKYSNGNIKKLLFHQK

For `CCOC(=O)c1ccccc1C(=C1C=C(Br)C(=O)C(Br)=C1)c1cc(Br)c(O)c(Br)c1`, the molecule was called inactive in [1], in [3], in [4], in [5] and in test [7]. Also, the Potency result in test [2], in test [6], in [8], in test [10], in [11] and in test [12] was “inactive” in each case. Moreover, the Potency in test [9] is 4.61 µM (active).

With `CC(=O)Nc1cc(S(=O)(=O)O)cc2cc(S(=O)(=O)O)c(N=Nc3ccccc3)c(O)c12`, the molecule was classed as inactive in test [1], in test [3], in test [4], in [5] and in test [7]. In addition, the Potency entry in test [2], in test [6], in test [8], in test [13], in [10] and in test [14] was “inactive” each time. Moreover, the Potency result in test [12] and in test [15] was “inactive” in each case.

Turning to `C[C@]12CC[C@@H]3c4ccc(O)cc4CC[C@H]3[C@@H]1CC[C@@H]2OC(=O)CCC1CCCC1`, the call in test [1], in test [3], in [4], in [5] and in test [7] was inactive. Moreover, the Potency entry in [2], in test [6], in test [8], in [12] and in test [15] was “inactive” throughout. For the same molecule, the Potency in test [9] was 10.7 µM (active) and 8.49 µM (active); in test [10], 11.9 µM (active); in [11], 24.3 µM (active); in test [14] it was 11.9 µM (active).

For the molecule `CCOC(=O)OC(C)OC(=O)[C@@H]1N2C(=O)[C@@H](NC(=O)[C@H](N)c3ccccc3)[C@H]2SC1(C)C` (some centres not stated), the fluorescence, % of fluorescein in test [1] was 0.0714% [at 18.6 µM]. The fluorescence, % of fluorescent control in [2] is 0.602% [at 18.6 µM]; in test [4], -0.265% [at 18.6 µM]; in test [6], 0.443% [at 18.6 µM]; in test [8] it was 0.278% [at 18.6 µM]. For the same molecule, the activity change in test [3] is -0.0186% [at 18.6 µM]. The fluorescence, % of Rose Bengal in test [5] is 0.701% [at 18.6 µM]. For the same molecule, in [7], the fluorescence, % of fluorescein control was 0.112% [at 18.6 µM]. Further, the Potency entry in test [13], in [10], in [11], in [14] and in [15] was “inactive” in each case.

Regarding `CN1C(=O)N(c2ccccc2Br)Cc2cnc(Nc3ccc4c(c3)OCC(CO)O4)nc21` (configuration not stated), the outcome in test [1], in test [3], in test [4], in test [5] and in [7] was inactive. Also, the Potency entry in test [2], in test [6] and in test [8] was “inactive” in each case. Moreover, the Potency in [13] is 13.8 µM (active); in test [10], 7.7 µM (active); in [11], 9.69 µM (active); in test [14] it was 6.86 µM (active); in test [12], 43.6 µM (active).

With `c1ccc2c(c1)CCc1ccccc1N2`, the call in test [1], in test [3], in [4], in test [5] and in [7] was inactive. In addition, the Potency result in [2], in [6], in test [8], in test [13] and in [10] was “inactive” in each case.

Regarding `CC(O)c1ccccc1` (configuration not stated), the outcome in [1], in [3], in test [4], in test [5] and in test [7] was inactive. For the same molecule, the Potency result in test [2], in test [6], in test [8], in test [13], in test [10] and in [14] was “inactive” each time. The Potency entry in test [12] is “inactive”.

`Cc1ccc2c(Br)cc(Br)c(O)c2n1`: the molecule was classed as inactive in test [1], in test [3], in test [4], in test [5] and in test [7]. For the same molecule, the Potency result in test [2], in [6], in test [8], in [13], in test [12] and in [15] was “inactive” throughout. Also, the Potency in [9] is 23.9 µM (active); in test [10], 7.5 µM (active); in [11], 9.44 µM (active); in test [14], 8.41 µM (active).

Consider `CC(=O)Nc1ccc(C)cc1C`, for which the result in [1], in [3], in [4], in [5] and in [7] was inactive. Moreover, the Potency entry in [2], in test [6], in test [8], in [13], in test [11] and in test [14] was “inactive” each time. The Potency entry in [12] and in [15] was “inactive” each time.

For the molecule `O=C(Nc1cccc2c(=O)cc(-c3nn[nH]n3)oc12)c1ccc(OCCCCc2ccccc2)cc1`, the molecule was called inactive in test [1], in [3], in test [4], in [5] and in test [7]. Besides, the Potency entry in [2], in test [6], in test [8], in test [13], in test [10] and in [11] was “inactive” each time. Besides, the Potency entry in test [14], in test [12] and in test [15] was “inactive” throughout.

As for `C/C=C\C/C=C/CCCCCCCCOC(C)=O`, the molecule was called inactive in test [1], in test [3], in test [4], in test [5] and in test [7]. Besides, the Potency result in test [2], in test [6], in [8], in test [13] and in test [15] was “inactive” throughout. For the same molecule, the Potency in test [10] was 27.3 µM (active); in test [11], 27.3 µM (active); in [14] it was 24.3 µM (active).

In the case of `CC1(C)[C@H](C(=O)O)N2C(=O)C[C@H]2S1(=O)=O`, the call in [1], in [3], in [4], in test [5] and in test [7] was inactive. The Potency entry in [2], in test [6], in test [8], in test [13], in [10] and in test [11] was “inactive” in each case. In addition, the Potency entry in test [14], in [12] and in [15] was “inactive” throughout.

Regarding `O=c1[nH]c2ccc(Cl)cc2o1`, the outcome in test [1], in test [3], in test [4], in test [5] and in test [7] was inactive. Besides, the Potency result in test [2], in test [6], in test [8], in test [13], in test [10] and in test [11] was “inactive” in each case. Moreover, the Potency result in test [14], in test [12] and in test [15] was “inactive” throughout.

Take `C(=C\c1ccccc1)/c1ccccc1`: the outcome in test [1], in test [3], in test [4], in test [5] and in [7] was inactive. Moreover, the Potency result in [2], in [6], in [8], in test [13], in test [11] and in [14] was “inactive” each time. Moreover, the Potency entry in test [12] and in [15] was “inactive” in each case.

For `CC(C)(c1ccccc1)c1ccccc1`, the outcome in test [1], in test [3], in test [4], in [5] and in [7] was inactive. Moreover, the Potency result in test [2], in [6], in [8], in test [13], in test [10] and in test [11] was “inactive” each time. Further, the Potency result in test [14], in [12] and in test [15] was “inactive” in each case.
